Compounds with a hit are over-represented: about 0.95% of the library has one in this group of screens.
BJeLR lethal – MLPCN primary cell-based screen for lethality selective to Ras in HRASV12 cells; BJeLR (HRASV12) viability, CellTiter-Glo ATP luminescence, 48 h; inhibition, % (no concentration beside the values); AID 1554, 2009; actives 0.17% (n = 300,000); in the data active = inhibition above about 50%
ugtP null kill – growth inhibition of ugtP-null S. aureus, primary screen, RN4220 ugtP deletion, OD600; 16 h; growth inhibition, % (no concentration beside the values); actives 0.54% (n = 330,000); in the data active = growth inhibition above about 68%
PrPC surface inh – inhibitors of human cell surface prion protein PrPC, primary screen, cell-based, TR-FRET. AID 720596, 2013. Major prion protein (Homo sapiens), P04156. actives 0.43% (n = 370,000). inhibition, % at 13.8 µM. TR-FRET read-out; in the data active = inhibition above about 24%
Sa RN4220 lethal – growth inhibition of S. aureus RN4220, primary screen, OD600. 16 h. inhibition, % (concentration not given with the values). actives 0.33% (n = 330,000); in the data active = inhibition above about 85%
Hits are given with their value.

What do the screens show for `CCCc1sc(N/N=C/c2ccccn2)nc1-c1ccc(F)cc1`?
BJeLR lethal: 61.5

Results for O=C(NN=Cc1cc([N+](=O)[O-])ccc1O)c1ccc2c(c1)OCCO2 ?
ugtP null kill: inactive; Sa RN4220 lethal: 90

What do the screens show for `Nc1cc(Cl)ccc1Oc1ccc2ccccc2c1`?
BJeLR lethal: inactive; ugtP null kill: 95; PrPC surface inh: inactive; Sa RN4220 lethal: inactive

Results for N#CC(=Cc1ccc(O)c([N+](=O)[O-])c1)c1nc2ccccc2s1 ?
ugtP null kill: 97; Sa RN4220 lethal: 96

How did CC/C(=C\C=C\[C@@H]1C=C[C@@H]2CCC[C@H]2[C@@H]1C(=O)c1ccc[nH]1)[C@@H]1O[C@@H]([C@@H](C)C(=O)O)CC[C@@H]1C do in these assays?
BJeLR lethal: inactive; ugtP null kill: 99; Sa RN4220 lethal: 100

How did CCOC(=O)C(=NNc1ccccc1)c1csc(Nc2ccccc2)n1 do in these assays?
ugtP null kill: 93; Sa RN4220 lethal: 92

How did O=C(c1cc2nc(-c3ccc(F)cc3)cc(C(F)(F)F)n2n1)N1CCCCC1c1cccnc1 (configuration not stated) do in these assays?
BJeLR lethal: inactive; ugtP null kill: active; PrPC surface inh: inactive; Sa RN4220 lethal: inactive

What do the screens show for `CCOC(=O)c1c(C)[nH]c(C(=O)OCC(=O)Nc2ccc(Cl)cn2)c1C`?
ugtP null kill: inactive; PrPC surface inh: inactive; Sa RN4220 lethal: inactive

Results for CC1=CC(=O)C=C(C)C1=NOc1ccccc1[N+](=O)[O-] ?
BJeLR lethal: 51; ugtP null kill: inactive; PrPC surface inh: inactive; Sa RN4220 lethal: inactive

What do the screens show for `Cc1cc(N2C(=O)C(O)=C(C(=O)c3ccco3)C2c2cccc(Cl)c2)no1` (configuration not stated)?
BJeLR lethal: inactive; ugtP null kill: 92; PrPC surface inh: inactive; Sa RN4220 lethal: 96

What do the screens show for `CCOc1ccc(-c2ccc(/C=C3/C(=N)N4C=CSC4=NC3=O)o2)c([N+](=O)[O-])c1`?
BJeLR lethal: inactive; ugtP null kill: inactive; PrPC surface inh: inactive; Sa RN4220 lethal: inactive

What do the screens show for `COc1ccc(C(=O)/C=C/C(=O)N(CC(=O)NC2CCCCC2)Cc2ccccc2OC)c(O)c1`?
BJeLR lethal: 51; ugtP null kill: inactive; PrPC surface inh: inactive; Sa RN4220 lethal: inactive

How did Cc1ccc(Nc2c(-c3ccccn3)nc3cc(C)ccn23)cc1 do in these assays?
BJeLR lethal: inactive; ugtP null kill: 100; PrPC surface inh: inactive; Sa RN4220 lethal: 100

What do the screens show for `C=C(C)CSc1nc2sc3c(c2c(=O)n1C1CCCCC1)CCN(C)C3`?
BJeLR lethal: inactive; ugtP null kill: active; PrPC surface inh: inactive; Sa RN4220 lethal: inactive

What do the screens show for `O=C(C=C(O)c1ccc(Cl)cc1)C(=O)NNC(=O)C(O)(c1ccccc1)c1ccccc1`?
ugtP null kill: 95; PrPC surface inh: inactive; Sa RN4220 lethal: inactive

Results for c1ccc(N=Nc2ccc3cccccc2-3)cc1 ?
BJeLR lethal: inactive; ugtP null kill: 95; PrPC surface inh: inactive; Sa RN4220 lethal: inactive

Results for c1ccc(Cn2ccc3ccc(-c4ccc5ccn(Cc6cccc(-c7cccs7)c6)c5c4)cc32)cc1 ?
PrPC surface inh: inactive

Results for COC(=O)c1ccc(COc2ccc(C=NO)cc2)o1 ?
ugtP null kill: inactive; Sa RN4220 lethal: inactive

What do the screens show for `CCOC(=O)[C@]12Cc3cc(OC)ccc3[C@H]1N(C)C(=O)c1ccccc12`?
PrPC surface inh: inactive

Results for CC(=NNC(=O)c1ccc(Br)o1)c1cccs1 ?
ugtP null kill: inactive; Sa RN4220 lethal: inactive

How did CC1=C(SCc2ccccc2)C(=O)c2ccccc2C1=O do in these assays?
ugtP null kill: inactive; PrPC surface inh: inactive; Sa RN4220 lethal: inactive

Results for CCN1/C(=C2\SC(=S)N(Cc3ccccc3)C2=O)Sc2ccccc21 ?
BJeLR lethal: inactive; ugtP null kill: inactive; PrPC surface inh: inactive; Sa RN4220 lethal: inactive

What do the screens show for `OCCCNc1cc(-c2ccnc(Nc3cccc(Cl)c3)n2)ccn1`?
BJeLR lethal: inactive; ugtP null kill: inactive; PrPC surface inh: 42; Sa RN4220 lethal: inactive

How did COc1ccccc1/C=C/C=NN1CCN(Cc2ccccc2)CC1 do in these assays?
ugtP null kill: inactive; Sa RN4220 lethal: inactive

Results for Cc1cc(SCC(=O)OC/C(O)=C(\C#N)c2nc3ccccc3[nH]2)c(C)cc1Br ?
BJeLR lethal: inactive; PrPC surface inh: inactive

Results for Cc1c(CC(=O)O)c(=O)oc2c(C)c3occ(-c4ccc(F)cc4)c3cc12 ?
BJeLR lethal: inactive; ugtP null kill: 100; PrPC surface inh: inactive; Sa RN4220 lethal: 95

How did Cc1ccc(S(=O)(=O)N2CCOCC2)cc1NC(=O)C(c1ccc(Cl)cc1)C(C)C (configuration not stated) do in these assays?
BJeLR lethal: inactive; ugtP null kill: 91; PrPC surface inh: inactive; Sa RN4220 lethal: 89

What do the screens show for `Cc1nc(SCc2nc3ccccc3[nH]2)c2oc3ccccc3c2n1`?
BJeLR lethal: inactive; ugtP null kill: inactive; PrPC surface inh: inactive; Sa RN4220 lethal: inactive

How did CCOc1cccc(CNCCO)c1OCc1ccc(Cl)cc1Cl do in these assays?
BJeLR lethal: inactive; ugtP null kill: inactive; PrPC surface inh: inactive; Sa RN4220 lethal: inactive

Results for COc1ccccc1-c1oc2ccccc2c1-c1ccc2cc[nH]c2c1 ?
ugtP null kill: inactive; PrPC surface inh: inactive; Sa RN4220 lethal: inactive

Results for NC(Cc1ccc([N+](=O)[O-])cc1)=NOC(=O)C1CCCCC1 ?
ugtP null kill: inactive; Sa RN4220 lethal: inactive

Results for CCOC(=O)[C@@]12CN(C(=O)OC(C)(C)C)CC=C1N(Cc1ccc(OC)cc1)C(=O)[C@H]2CC(=O)NCc1cccs1 ?
PrPC surface inh: inactive

Results for CCN(CC)C(=O)c1ccc(NC(=O)Nc2ccccc2F)cc1 ?
BJeLR lethal: 55; ugtP null kill: inactive; PrPC surface inh: inactive; Sa RN4220 lethal: inactive

Results for CCN(CC)Cc1c(O)ccc2c1O/C(=C\C=C\c1ccccc1)C2=O ?
BJeLR lethal: 93; ugtP null kill: inactive; PrPC surface inh: inactive; Sa RN4220 lethal: inactive

What do the screens show for `N#Cc1c(NC(=O)/C=C/c2ccco2)sc2c1CCCC2`?
BJeLR lethal: 56.3; ugtP null kill: inactive; PrPC surface inh: inactive; Sa RN4220 lethal: inactive

How did Cc1ccc(OCC(O)CNC2CCCC2)c(C)c1 (configuration not stated) do in these assays?
BJeLR lethal: inactive; ugtP null kill: inactive; PrPC surface inh: inactive; Sa RN4220 lethal: inactive

How did CCCOc1ccc(C2C(C(=O)c3cc4ccccc4o3)=C(O)C(=O)N2c2cc(C)on2)cc1OC (configuration not stated) do in these assays?
BJeLR lethal: inactive; ugtP null kill: 100; PrPC surface inh: inactive; Sa RN4220 lethal: 99

Screening data (PubChem BioAssay)
